Source: PubChem BioAssay
Only some compounds are listed: those with a hit (about 9.4% of all), similar ones and a draw of the others.
IMPase Li inh – membrane-permeable IMPase blocker, potentiated with lithium; CHO-M1 cells, IP1 TR-FRET (IP-One), carbachol + lithium; 210,000 tested, 0.35% active; Potency, µM (series often up to 59.4 µM), without a hit: at the top dose activity, negative = IMPase inhibition, hits mostly inhibitors; AID 1457;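 also: IP1 builds up when IMPase is blocked and the TR-FRET signal falls; potency is read from the fitted curve at half-maximal effect; plate controls were basal vehicle for no effect and high inhibitor control for full effect; nearly all actives have a fitted effect of over 50% in size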
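CHO cells stably expressing M1 receptor (2000/well) were cultured 16–30 h, then exposed to compounds with a small lithium addition for 30 min at 37C. IP1 was measured by TR-FRET competition; AC50 from Hill fits.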
HTT ATP protect – cytoprotection in Huntington HTT-Q103 PC12 cell model; PC12 HTT-Q103 induced, cytoprotection, ATP luminescence, 40 h; Potency, µM (highest dose often 56.4 µM), for the others: cytoprotection (ATP increase), most hits filed as activators; 230,000 tested, 0.14% active; AID 1471; also: potency is read from the fitted curve at half-maximal effect; % of control where 0% means no effect; nearly all actives have a fitted effect of over 45% in size
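PC12 cells with ecdysone-inducible HTT exon 1 Q103-GFP, induced with 100 nM tebufenozide and co-treated with library compounds in a dose series (1536-well, 1500 cells/well). Cytoprotection read as ATP content by ATPlite luminescence.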
IMPase cell inh – cell-permeable inhibitors of inositol monophosphatase (IMPase); P97697; inhibition (IP1 accumulation), % at 46.1 µM; 120,000 tested, under 10 active; CHO-M1 cells, IP1 accumulation, HTRF TR-FRET ratio; active = well fitted curve in the direction sought with a large enough effect in the signal ratio, not every such curve was filed as active; inconclusive = small, poorly fitted or top-dose-only effect, or a change in a side signal; inactive = no such curve, though single readings can be large or run the other way; the % refers to the signal ratio;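 also: cells stimulated with carbachol in lithium chloride buffer; plate controls were DMSO basal wells for no effect and reference inhibitor wells for full effect; higher means more IMPase inhibition seen as more IP1 and lower FRET ratio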
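CHO-M1, 2000 cells/well, cultured 16–30 h; cpd up to 46 uM; carbachol (50 uM solution, stimulation buffer w/ 50 mM LiCl, pH 7.4), 30 min 37C; IP-One TR-FRET, 10 min RT; Ex 320/Em 665, 620; Hill-fit AC50.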
ALDH1A1 block – ALDH1A1 (human) enzyme inhibition | 220,000 tested, 7.3% active | Purified ALDH1A1, NADH fluorescence, propionaldehyde substrate | Potency, µM (doses to about 75.3 µM), without a hit: top-dose activity, negative = inhibition, hits mostly inhibitors; active = well fitted inhibition curve with a large enough effect, not every such curve was filed as active; inconclusive = small, poorly fitted or top-dose-only effect, or another doubt; inactive = no such curve, though single readings can be large or run the other way;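 also: potency is read from the fitted curve at half-maximal effect; plate controls were no enzyme wells and a reference inhibitor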
Target sequence (P00352 whole entry, looked up): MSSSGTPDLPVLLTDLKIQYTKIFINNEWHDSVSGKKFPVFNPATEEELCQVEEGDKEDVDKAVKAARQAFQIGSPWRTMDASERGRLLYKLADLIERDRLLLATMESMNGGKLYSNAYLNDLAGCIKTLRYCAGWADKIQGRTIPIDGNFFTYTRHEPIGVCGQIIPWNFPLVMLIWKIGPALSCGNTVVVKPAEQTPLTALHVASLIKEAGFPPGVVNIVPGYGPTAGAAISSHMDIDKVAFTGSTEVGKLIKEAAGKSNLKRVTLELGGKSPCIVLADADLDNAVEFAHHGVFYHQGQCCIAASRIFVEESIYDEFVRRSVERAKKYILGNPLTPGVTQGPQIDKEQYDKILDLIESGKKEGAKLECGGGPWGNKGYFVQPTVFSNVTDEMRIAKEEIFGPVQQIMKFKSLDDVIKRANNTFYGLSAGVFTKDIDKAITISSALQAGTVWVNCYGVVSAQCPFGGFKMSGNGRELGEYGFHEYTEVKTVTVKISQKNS
HPGD inh – HPGD (human) dehydrogenase inhibition. P15428. purified HPGD, NADH fluorescence kinetic, PGE2 substrate. Potency, µM, without a hit: at the highest dose activity change, negative = inhibition, usual class: inhibitors. 150,000 tested, 4.3% active. AID 894; active = well fitted inhibition curve with a large enough effect, not every such curve was filed as active; inconclusive = small, poorly fitted or top-dose-only effect, or another doubt; inactive = no such curve, though single readings can be large or run the other way; also: potency is read from the fitted curve at half-maximal effect; % is scaled to controls: 0 for no effect and ±100 for the full control effect
Target sequence (P15428 whole entry, looked up): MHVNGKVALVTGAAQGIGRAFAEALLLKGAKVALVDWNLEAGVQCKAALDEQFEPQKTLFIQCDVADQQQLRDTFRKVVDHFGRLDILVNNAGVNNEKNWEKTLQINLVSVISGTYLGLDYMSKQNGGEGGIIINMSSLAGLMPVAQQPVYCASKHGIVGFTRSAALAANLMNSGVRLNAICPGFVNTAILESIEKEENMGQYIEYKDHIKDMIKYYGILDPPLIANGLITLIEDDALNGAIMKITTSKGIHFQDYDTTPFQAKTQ
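20 nM HPGD preincubated 15 min at room temperature with compound in 50 mM Tris-HCl pH 8, 0.01% Tween 20. Started with 1 mM NAD+ and 30 uM prostaglandin E2; NADH fluorescence (360/450 nm) read 5 times over 30-s intervals, last minus first.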
HTT aggregate – reduces HttQ103-GFP aggregates in PC12 cells; PC12 HttQ103-GFP aggregates, Acumen cytometry, 40 h; Potency, µM (titrated, usually from 46.1 µM), for inactives: at the highest dose activity change, negative = inhibition, hits mostly inhibitors; 220,000 tested, 1.1% active; also: potency is read from the fitted curve at half-maximal effect; % is scaled to controls: 0 for no effect and ±100 for the full control effect; nearly all actives have a fitted effect of over 60% in size
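Multiplexed with ATP-based cell death, this channel scores GFP aggregates in PC12 cells expressing inducible HTTex1-Q103-GFP. Induction used 100 nM tebufenozide; compounds were tested in concentration series.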
* = called active by the depositor; ? = inconclusive; . = no result given; [ ] = dose if it differs, or a comment. Unless noted, calls follow the shape of the dose curve; as a rule, active = well fitted curve in the direction sought with a large enough effect; inconclusive = small, poorly fitted or top-dose-only effect, or another doubt; inactive = no such curve, though single readings can be large; an effect the other way counts as inactive or inconclusive.

SMILES	IMPase Li inh	HTT ATP protect	IMPase cell inh	ALDH1A1 block	HPGD inh	HTT aggregate
CO/N=C1/[C@H]2O[C@@H]2[C@@H](O)[C@H]2[C@H]1CCn1c(=O)n(-c3ccccc3)c(=O)n12	.	5%[10 µM]	.	-6%[13.5 µM]	.	.
CCN(CC)S(=O)(=O)c1ccc(N2CCCC2)c(NC(=O)Cc2ccccc2)c1	.	23%[10 µM]	.	.	.	31%[9.22 µM]
CCOc1ccc(OCc2ccc(C(=O)OCc3ccccn3)o2)cc1	8%[38.3 µM]	-12%	4	?	25µM*	-5%
COC(=O)C1(C(=O)OC)CC(CO)C(=O)[C@H]1c1ccccc1 (stereo partly drawn)	17%	?	.	16%	-3%	.
O=C(/C=C/c1ccccc1)NC(=S)NNC(=O)c1cccnc1	12%[38.3 µM]	-6%	0	-8%	-20%	-22%
COc1ccc(N(CC(=O)N2CCCCC2)S(=O)(=O)c2ccccc2)c(OC)c1	53%[38.3 µM]	-12%[10 µM]	10[1.84 µM]	?	-7%	4%
COC(=O)CCc1sc(NC2CCCCC2)nc1-c1ccc(OC)cc1	3%	5%[10 µM]	.	?	22µM*	-14%
COc1ccc(/C=N/N2CCOCC2)cc1O	-4%	.	.	3%	-8%	-4%
COCCn1nnnc1C(c1cccs1)N1CCCC(C)C1 (stereo not drawn)	5%	.	.	11µM*	.	.
COc1cc(NC(=S)N2CCN(C(c3ccccc3)c3ccccc3)CC2)cc(OC)c1	21%	13%[10 µM]	3	1%	-18%	-9%
Clc1cc(Cl)cc(Cl)c1	18%	22%	.	3%	1%	.
O=C(c1ccc2c(c1)OCCO2)N1CCN(c2ccc([N+](=O)[O-])cc2)CC1	12%	0%[10 µM]	.	14µM*	.	-16%
CCC(C)N1C(=O)S/C(=C/c2ccc(N3CCOCC3)cc2C)C1=O (stereo not drawn)	-4%	.	.	10µM*	-2%	-14%
S=c1[nH]nc(-c2ccc(Cl)cc2)n1/N=C/c1ccco1	.	8%[10 µM]	.	.	.	-3%[9.22 µM]
CSc1ccc(C(=S)N2CCN(C)CC2)cc1	8%	2%[10 µM]	-1	32µM*	28µM*	4%
Cc1cccc(OCC(=O)NC(=S)Nc2ccc(S(=O)(=O)NC3CCCCC3)cc2)c1	39%[38.3 µM]	-10%	-1	16µM*	?	-10%[9.22 µM]
Cn1cnnc1SCC(=O)Nc1sc2c(c1C#N)CCCCC2	-8%	16%[10 µM]	.	7.1µM*	-13%	6%
COc1ccc(C(=O)Nc2ccc(S(=O)(=O)Nc3cc(C)nc(C)n3)cc2)cc1OC	9%	16%[10 µM]	.	10µM*	.	10%[9.22 µM]
CC(C)Sc1oc(-c2ccco2)nc1S(=O)(=O)c1ccc(F)cc1	17%	3%[1.9 µM]	19	20µM*	-24%	-4%
CCOC(=O)c1cc([N+](=O)[O-])c([N+](=O)[O-])cc1NC(C)=O	26%	.	.	8.9µM*	22µM*	13%
O=C(CC1Sc2ncnn2C1=O)Nc1ccc(Br)cc1 (stereo not drawn)	23%[38.3 µM]	22%[10 µM]	-1	7.9µM*	16µM*	-6%
S=C(Nc1ccc(Nc2ccccc2)cc1)Nc1ccccn1	14%	-52%	.	16µM*	.	3%[9.22 µM]
CC(=O)OC[C@@H]1O[C@@H](O/N=C2/C[C@@H](O)[C@@H](O)[C@@H]3[C@@H]4C(=O)N(C5CCCCC5)C(=O)[C@H]4CC[C@@H]23)[C@H](OC(C)=O)[C@H](OC(C)=O)[C@@H]1OC(C)=O	.	-6%[10 µM]	.	15%[13.5 µM]	.	.
Cc1cc(O)c(C=O)c2c1C(=O)Oc1c(C)c(O)c3c(c1O2)C(O)OC3=O (stereo not drawn)	5%	?	.	?	10µM*	.
O=C(CNC(=O)C(c1ccccc1)c1ccccc1)N/N=C/c1ccc(O)c([N+](=O)[O-])c1	0%	14%[10 µM]	.	13µM*	-15%	-6%
SMILES	IMPase Li inh	HTT ATP protect	IMPase cell inh	ALDH1A1 block	HPGD inh	HTT aggregate
C=CCNC(=O)c1ccccc1Cl	-10%[38.3 µM]	10%	-4	-3%	16µM*	18%
O=C(O)CCCC[C@H]1CCSS1	.	-1%[1.9 µM]	-2	.	.	.
CCc1ccc(NC(=O)CSc2nc3cc(C(=O)OC)ccc3c(=O)n2CC2CCCO2)cc1 (stereo not drawn)	14µM*	-24%	0	?	-22%	6%
CCCOc1ccccc1C1Oc2nc(SC)nnc2-c2ccccc2N1C(C)=O (stereo not drawn)	.	.	2	.	.	.
Cc1ccc(-c2noc(CSc3nnc(Cc4ccccc4)n3-c3ccc(Cl)cc3)n2)cc1	53%[38.3 µM]	0%	13	-3%	-11%	16µM*
Cc1ccc(S(=O)(=O)n2nc(-c3ccccc3)nc2NCc2ccc(Cl)cc2)cc1	.	.	7	.	.	.
CCCCc1ccc(NC(=O)COCC)cc1	13%[38.3 µM]	-5%[10 µM]	5	14µM*	10µM*	-10%
COC(=O)COc1ccc(Oc2nc(NC(C)(C)C)nc(N3CCOCC3)n2)nn1	.	.	0	.	.	.
CN(C)S(=O)(=O)c1ccc(Cl)c(NC(=O)c2ccncc2)c1	-1%	-2%[10 µM]	.	11µM*	-2%	-21%
Oc1cccc(/C=N/NC(=S)Nc2cccnc2)c1O	4%	.	.	?	32µM*	?
Cc1nn(-c2ccc(F)cc2)c2sc(C(=O)N3CCCCCC3)cc12	40%[38.3 µM]	6%	-3	35µM*	16µM*	?
C=C(C)C(=O)c1ccc(OC)cc1	9%	-14%	.	2%	-1%	.
CSC1=C(C#N)C(c2cccs2)CC(=O)N1C (stereo not drawn)	8%[38.3 µM]	-2%	4	?	-20%	7%
CC(=O)Nc1ccc(NC(=O)CC2Sc3ccccc3NC2=O)cc1 (stereo not drawn)	.	.	1	.	.	.
CC1CCCC(NC(=O)COC(=O)c2cc(S(=O)(=O)N3CCCCC3)ccc2N2CCOCC2)C1C (stereo not drawn)	27%[38.3 µM]	-13%	-3	10µM*	-8%	25%
CCCCc1cc2c(cn1)=C(OC(=O)CCC(=O)OC)C(C)(OC(=O)CC)C(=O)C=2 (stereo not drawn)	6%	0%[10 µM]	.	?	-6%	.
COCCn1c(SCC(=O)c2ccc(Cl)cc2)nnc1C(C)C	14%[38.3 µM]	-11%	-8	9.5µM*	?	12%
COc1ccc(C(=O)C(OC(=O)CNC(=O)c2ccco2)c2ccccc2)cc1 (stereo not drawn)	-13%[38.3 µM]	0%	1	20µM*	-9%	-9%
COc1cc(NC(=O)c2cc(C(C)C)on2)c(OC)cc1Cl	32%[38.3 µM]	-7%	-1	7.9µM*	?	-11%
COc1ccc(CN(C)CC(=O)Nc2ccccc2-c2ccccc2)c(OC)c1	16%	10%[10 µM]	.	2.8µM*	.	20µM*
CCc1c2c(nc3cccc(C(C)C)c13)-c1cccc(=O)n1C2	-2%	-40%	.	?	?	.
COc1ccccc1NC(=O)N1c2ccccc2Sc2ccccc21	.	.	17	.	.	.
Cc1ccccc1OCCN1CCC(Cc2ccccc2)CC1	17%	-33%	.	-20%	.	3%
O=C1C[C@H]2C(=O)[C@@H]1[C@@H](C(=O)O)[C@H]2C(=O)O	-4%	-22%[10 µM]	.	8%[13.5 µM]	-6%	.
